Results on 108 sequences are retold here after PubChem BioAssay AID1508600 (Functional Genomics Laboratory (NCATS/FGL), 2020).

Out of some 53,000 sequences screened, about 3,700 (7%) were called active. Only a selection was taken, and actives are over-represented in it overall. A number with no mark means an inactive call.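 Rule for the calls: active = gene knockdowns whose robust z-score for IL-1 alpha signal is at least 2 or at most -2, so actives lie on both sides; inactive = the rest.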

The assay can be described thus: Components of the Cytosolic LPS Sensing Pathway: Gene Identification via Genome-wide siRNA Screen. Particulars: RAW264.7 macrophages, IL-1a HTRF, actives lie on both sides, screened at 100 nM (by protocol), cells primed 5 h with Pam3CSK4 first. The source says: Non-canonical inflammasome activation by cytosolic LPS is a critical component of the host response to Gram-negative bacterial infection, however we lack a comprehensive understanding of the cellular processes that control this pathway. Here we describe a genome-wide siRNA screen to identify genes regulating the mouse macrophage IL-1 alpha response to cytosolic LPS.
RAW264.7 cells were maintained in complete DMEM media, comprising DMEM with 4.5 g/L glucose, 10% FBS (Gemini Bio-Products, West Sacramento, CA), 2 mM Glutamine (Lonza) and 20 mM HEPES (Lonza), hereafter complete DMEM.
The RNAi screen was conducted in 384-well format using the Ambion Silencer Mouse Genome siRNA Library (#4391425), which consists of three unique, nonoverlapping, nonpooled siRNAs for each of 17,000 gene targets. siRNA reagents ([…]) were stamped into 384-well white flat-bottom microplates (Corning, 3570) using a Velocity11 VPrep liquid handling system (Agilent) integrated into a BioCel robotic platform (Agilent) in columns 1-22, leaving columns 23-24 empty for negative (Ambion, Negative control #1) and positive (mouse Casp4) controls, respectively. The median value of each plate's negative control column was used to normalize sample wells, and the positive control was used to assess transfection efficiency and assay performance.
Lipofectamine RNAiMAX Transfection Reagent ([…]; Invitrogen) was added in […] serum-free, antibiotic-free media to plate wells using a Thermo Scientific Matrix WellMate and Microplate Stacker. Plates were incubated for 45 min at room temperature to allow for the sufficient formation of siRNA-lipid complexes. Cells were seeded at a density of 1x10^4 cells per well in 20 microL media containing 20% (vol/vol) FBS without antibiotics. The final concentration of siRNA in each well was 100 nM. Cells were cultured for 48h at 37 degrees C in 5% CO2 before addition of […] of TLR ligand Pam3CSK4 for 5 hours. The medium was then removed, replaced with […] growth media and cell were transfected with […] of LipidA and TransIT-TKO (Mirus) for 24 hour. At the end of the LipidA treatment, […] of supernatant was transferred to a 384 Greiner Bio-one non-binding low volume plate and […] of IL-1a HTRF reagent (Cisbio, 62MIL1APEH) was added and incubated at room temperature overnight. The plates were read on an EnVision plate reader (PerkinElmer). Cell viability was measured by adding 20ul Cell Titer Glo to the original plate and running a luminescence read on the EnVision. The quantified IL-1a signal for each siRNA gene-targeted well was divided by the median of the negative control wells and multiplied by 100 to achieve a negative control normalized value for each well/siRNA. This normalized value was then used to generate a robust z-score by first taking the log of each value and then by subtracting the median and dividing by the […].
Consider GGAAAUUCGUGCAUGAAGATT against Sgsm2, for which the z-score is -1.31.
In the case of “GGGUUCAUUUCUCAAAAUUTT against Nol7” it was -0.831; in that of GCUCCAUGAAACCCACUCUTT against Zmiz1, -0.656; in that of GGAAUACGAAGAGAUUAUATT against Zw10, 0.65.
In the case of CCUUACCCUGUGUAUCUUUTT against Naa80 it was -0.0307; in that of GGUUUUGUGGGAAGAGUCATT against Ccdc163, -2.99 (active).
Take GGGUCAGUGUGGAGAGUACTT against Col13a1: the z-score is 0.679.
As for GGACAAUGCUGUGACCUCUTT against Amn, the z-score is -0.949.
In the case of GCUCCUCACUUAUUGCCCATT against Zfp354b it was -0.0805; in that of CGUACCACACGAUGAAUAGTT against Pou4f1, -0.525.
The figure for GGUUGUGCAGUUUUAUUUCTT against Tceal1 is -0.176; for GCACCUCGGUCAUUUAUAUTT against Mettl14 it is -2.51 (active); for “GGCAACUGUUUCUGCUCCGTT against Ap4e1” it is -0.746.
With CCUCGACUUUUAUUUGGAUTT against Smg6, the z-score is -0.0389.
As to GGAACUGGAGAUGCACAGCTT against Mtcl1, the z-score was 1.2.
In the case of GGACAAAGAGGCAAUGGGATT against Dnajb9 it was 1.08; in that of AGCAGAAAAAGGAAGGCCATT against Xlr3c, 0.733.
The figure for GCGUGCUGGUUUUCUGAUUTT against Sbno2 is 0.333; for GGCUGAUGGAAGAAUAUGATT against Actn2 it is -2.2 (active).
For GGCUUAAGUUAGGCAAACUTT against Crtc3, the z-score was -0.0675.
GGACAUUUUUGUCUCUAAATT against Pacc1: the z-score is 0.167.
With GGAUACCAUUGUGGUCGCATT against Hck, the z-score was -0.406.
The figure for GCCUUGUCUUCCUUCAGUGTT against Sprr2a1 is -0.172.
In the case of GGAACUUCAGAGUAAACCUTT against H2-T23 it was 0.096; in that of GGUGGAAGCAAGAGAAAAUTT against Tnp1, 2.03 (active); in that of GGAAGGACUAUUUUCUUUCTT against Trak1, 1.5.
The figure for GGCUCUGAUGUUUCUAAAATT against Hdac10 is 1.29; for GGUCUACCAUUUCACCUUGTT against Cops4 it is 1.19; for CCAGAUUAUCCGUUUAAACTT against Ube2e2 it is 0.242.
Regarding GCUGCCUCUCACCAAGUAUTT against Creb3l3, the z-score is -1.43.
For the sequence GGAGUUUUCAUGCCUACAATT against Odam, the z-score is 2.58 (active).
CCAAGAUUCAUAAGAAGGCTT against Tas2r131: the z-score is 0.646.
The figure for GGUUCAUGAUGGAUGACAUTT against Bmerb1 is -1.96; for GCGGGCCAUAAAGAGACAUTT against Timm17a it is -0.164.
Take GGCUUUGAAGAAGAGCUUUTT against Atp6v0a4: the z-score is -0.775.
In the case of GGACUGUGGAUAACCUGCUTT against Hspb2 it was -2.55 (active); in that of CGCAUCAUAAUGAUUGUGATT against Matn2, -0.269.
The figure for GCGACCGUAUUGUCACUUGTT against Arpc1a is -0.465; for GGAGGAAAUGAUCACAGCUTT against Ccl20 it is -2.31 (active); for GGACCUUGAGAUAUCUUUUTT against D130020L05Rik it is -0.361.
The figure for GGCAAUUCACUGUGAGUAATT against Mettl21a is -2.18 (active); for GGUGGCCCAGUCUAAAGAATT against R74862 it is 0.872.
With CGAAACUGGUCUUUAUACUTT against Tigd4, the z-score is -1.27.
The figure for GCCACGUGAUAGUAAUAAATT against Psmd12 is 0.0999; for GGAAAACUCAUCAUACCAGTT against Ugt3a1 it is 0.737.
Regarding GGUGAAAUCCAUUAAAGAATT against Fth1, the z-score is -2.06 (active).
The figure for GGCUUUGAAACAUAAGAACTT against Zfp472 is -0.553.
The figure for GCCGACAGAUUGAAAUUCGTT against Supv3l1 is 2.79 (active).
In the case of GGUCAAGUGUAACAAAGAATT against Bcorl1 it was -0.417.
With UUGACUCACCUUCCGAGGUTT against Lce1a1, the z-score is 0.0827.
As to CGUGGACUUUAAGGAGCUGTT against Gdf7, the z-score was -0.299.
Regarding GGUGUACUCUGUUCCCAUGTT against Psmb6, the z-score was -1.54.
In the case of GGAGAACACCAAAAAGGGCTT against Uncx it was -1.26; in that of GGCACUGUUGUGGCUGAAATT against Coro1a, 1.47.
In the case of GGCCCAUCCUGAAACCAAATT against Wfdc15b it was -2.04 (active); in that of GGCAUUCACCAUACAAUGATT against Ufm1, 0.687; in that of GGUGUCUGAUUCUAACAUATT against Catsper4, 0.589.
GGUGGUGAAGCUAAAGCAGTT against Prkaca: the z-score is -1.58.
Regarding GGACAACGUAGCCUUCGUUTT against Ncln, the z-score is -0.562.
Consider CCCUAGUGAUAAGGAAUGCTT against Cxcl9, for which the z-score was 0.228.
The figure for GGUUUAUAGGCCUUCUUCCTT against Flot2 is -0.763.
The figure for GGAGCAGUAUAUCCUACAUTT against Olfr510 is 2.82 (active).
In the case of GGAAGUCCACGAAACUAAATT against Prl3d1 it was 0.359; in that of CGAGUCAAUCAACUUGUCUTT against Olfr54, -0.882; in that of GCACUGUGACGAUACAAGATT against Asb1, -1.17.
Take GGAUCUUCAAUUCGUUGGUTT against Cachd1: the z-score was 2.75 (active).
CCAGAAUGUAAACUUGGUCTT against Trpv6: the z-score is 0.0508.
Regarding CCACUUCAUGAUUGAGUGCTT against Phf8-ps, the z-score was -0.836.
In the case of CCUGUACUCUAUAUUCUGUTT against Pld2, the z-score was 0.98.
With GGCAGAGAGAUGUUACAAGTT against Ccl8, the z-score is 0.408.
In the case of CCAUUCUGAAUCUCUAAUCTT against Pigw it was 0.134.
The figure for GGAGCUCUUUUUGAACACUTT against Sgcg is 0.946; for GGGUUGUUGAGACUUCCACTT against Hmbs it is 2.79 (active); for GGCCAAACAAGACCCAUCUTT against Ppil2 it is -0.621.
The figure for GGAGUGCUGAUAAAAGAAGTT against Atp5mpl is -0.952.
Consider GGUGAUUGCUGAAGACGAGTT against Fbxw8, for which the z-score is -0.172.
On to GGCGGCCUAUAUGAGGUUCTT against Cftr, for which the z-score is 0.548.
In the case of GCUUGUGUUUUAGAGCCGCTT against Mat1a it was 0.653; in that of GCGAGAGCUAAAGUAAAAUTT against Egln1, -0.671; in that of GCAACGUGUCUUUUCAAACTT against P2ry10b, -0.223.
In the case of GGCUUCAGCUAUUGGGCAATT against Vsig1 it was 2.19 (active); in that of GCAUGCGACUCUGUUCUCGTT against Gtf2a2, -0.228; in that of GCUGUCUGAUUCUGAGGUGTT against Slc6a1, 2 (active).
On to GGUUCAUCUUUCAAAUCUATT against Kpna4, for which the z-score is -0.676.
Turning to GGUGCUGAAUUUGAUCAAGTT against Rpa2, the z-score was 1.83.
In the case of GCGCGCAGUGAACGAAAAATT against Mycn it was 1.14; in that of GGUGUUGUGGAAUAUUUAATT against Cnot6l, 1.23.
The figure for GGUGUUAGAUUCUUUGUAATT against Cst6 is 2.04 (active); for CCCAACACAAUAUUUGCCATT against Nfyc it is 0.019.
The figure for CCCACCACAAGCUAAUACATT against Ubac1 is -0.0826; for GGUUUGCCUGUGCUGAUAUTT against Olfr549 it is -0.617; for GGAGAUAGGAUUGCUUGCATT against Mthfd1l it is -2.3 (active).
Turning to GCCCAGAAUAGACAAACCGTT against Wfdc15b, the z-score was -1.95.
The figure for GGGACUAUAAGGAACCAGGTT against Fmo3 is -0.35; for GCUAACUGAGCUGCCGGAATT against Lrrn3 it is 0.264.
For the sequence GGUGGACAAGGCAAUACAGTT against Mmp20, the z-score was 4.46 (active).
Regarding GGCUCACUCUCCAUUCUACTT against Asb6, the z-score was -0.902.
The figure for GGACUUUCACAGACCACUUTT against Rgma is 0.999; for GGAGAAUCAUGUGAGCCUGTT against Tph1 it is -0.0851; for GGUUCCAAUGCUAUUGAAUTT against Tc2n it is 0.391.
In the case of GGGCAGUGAAAUCCUGUCUTT against Trim16 it was -2.81 (active); in that of GCAGUGUUGUCAAAACUUGTT against Mtfmt, 1.54.
As to GCGAAUUCGAAAGCUAUGATT against Arhgef10, the z-score is -2.19 (active).
The figure for GGUGGUUUAACUGGAUAUUTT against Paip2b is -1.95; for GGCUAAAUAUGUGAUUAGUTT against Maob it is -0.311; for GGAUAUCUCGGGUUGAAUUTT against Aurka it is -1.38.
The figure for GCUCCGUGUUGACUCAAAATT against Foxg1 is 2.46 (active); for GGACAAAGAGAAUGAUGGATT against Cdc25b it is -1.68.
